Compounds with a hit are over-represented: about 4.7% of the library has one in this group of screens.
PABP FP inh – blocks human PABP binding to poly(A) RNA. P11940. fluorescence polarization. inhibition, % at 35 µM. 290,000 tested, 1% active. AID 2014;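 note: calls also rest on retests at 20 µM and on dose response follow-up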
ALR H2O2 inh – human ALR oxidase inhibition via reduced H2O2; P55789; inhibition, % (concentration not given with the values); 290,000 tested, 3.8% active; purified ALR, DTT oxidation, H2O2 HRP-luminol luminescence; AID 485317;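 active = mean replicate inhibition above about 79%, with every replicate also reaching it, limit read from the data; inconclusive = only one of the two criteria met; inactive = mean below limit and not every replicate reaching it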
Target sequence (P55789 whole entry, looked up): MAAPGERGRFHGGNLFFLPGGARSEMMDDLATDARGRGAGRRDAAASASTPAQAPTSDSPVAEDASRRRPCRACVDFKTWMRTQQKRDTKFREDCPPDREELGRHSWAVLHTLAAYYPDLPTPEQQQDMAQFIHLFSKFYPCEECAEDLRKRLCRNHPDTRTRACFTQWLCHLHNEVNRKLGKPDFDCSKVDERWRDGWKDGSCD
eIF4H inh – inhibitors of RNA binding by human eIF4H. eIF4H fluorescence polarization binding assay. inhibition, % at 35 µM. 290,000 tested, 0.94% active. AID 2012;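 note: calls also rest on retests at 20 µM and on dose response follow-up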
MLLE-PAM2 inh – blocks PAM2 peptide binding to the PABP1 MLLE domain; AID 588489; 360,000 tested, 0.36% active; inhibition, % at 20 µM; GST-MLLE / FITC-PAM2 fluorescence polarization; P11940; in the data active = inhibition above about 35%, passing the limit was not always enough;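 note: plate controls were DMSO wells with GST-MLLE for no effect and wells lacking GST-MLLE protein for full effect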
Efflux pump mplx – blocks antifungal efflux pumps in multiplex yeast assay | S. cerevisiae Candida pump triplex, Nile Red efflux | inhibition, % at 10 µM | 330,000 tested, 0.44% active;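 active = plate passing quality check with inhibition over a set limit, or well fluorescence over plate mean plus 4 SD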;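 note: Nile Red retained in pooled yeast measured as flow cytometry median fluorescence; 0% = buffer negative control and 100% = Enniatin B positive control; higher means more Nile Red kept so more efflux inhibition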
UBC9 SUMO inh – blocks human SUMOylation mediated by UBC9. P63279. HTRF SUMOylation assay, SAE1/SAE2 + UBC9, in vitro. inhibition, % at 35 µM. 290,000 tested, 0.36% active. AID 2006; in the data active = inhibition above about 50%, passing the limit was not always enough; inconclusive = no clear call, values can overlap the other calls
Target sequence (P63279 whole entry, looked up): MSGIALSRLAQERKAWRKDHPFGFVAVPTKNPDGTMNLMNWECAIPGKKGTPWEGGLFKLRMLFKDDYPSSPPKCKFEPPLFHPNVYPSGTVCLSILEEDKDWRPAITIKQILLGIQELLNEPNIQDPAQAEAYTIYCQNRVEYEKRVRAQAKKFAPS
Yeast cmpd fluor – counter-screen for efflux pump inhibitors: compound fluorescence | shares compounds with Efflux pump mplx | S. cerevisiae AD/pABC3, flow cytometry | fluorescence ratio to DMSO, % at 10 µM | 1,700 tested, 4% active | AID 588517;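 active = fluorescence ratio to DMSO above its plate's cutoff, the plate mean ratio plus 5 SD, cut at about 210% in these data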;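 note: unstained yeast with no Nile Red so the signal is compound autofluorescence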
CaMdr1 efflux inh – Candida Mdr1 efflux pump inhibition; shares compounds with Efflux pump mplx; 1,700 tested, 1% active; AID 588518; inhibition, % at 10 µM; S. cerevisiae AD/CaMDR1, Nile Red efflux, flow cytometry; in the data active = inhibition above about 26%;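 note: 0% = DMSO vehicle and 100% = reference inhibitor; higher means more Nile Red retained so more efflux inhibition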
CaCdr2 efflux inh – Candida Cdr2 efflux pump inhibition | shares compounds with Efflux pump mplx | Nile Red retention ratio vs DMSO, % at 10 µM | S. cerevisiae AD/CaCDR2, Nile Red retention, flow cytometry | 1,700 tested, 4% active | AID 588520; in the data active = Nile Red retention ratio vs DMSO above about 190%;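 note: higher ratio means more blocking of Cdr2 efflux of the dye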
Cdr1 pump inh – inhibitors of Candida albicans Cdr1 efflux pump. inhibition, % at 10 µM. 1,700 tested, 1% active. S. cerevisiae AD/CaCDR1, Nile Red efflux, flow cytometry. shares compounds with Efflux pump mplx;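 active = inhibition above the screen-wide mean plus twice its standard deviation, cut at about 32% in these data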
The depositor's hits bear a star; ? = inconclusive; . = not tested or not shown; + = active, no number. Unless noted, the rule behind the calls is not given here.

SMILES	PABP FP inh	ALR H2O2 inh	eIF4H inh	MLLE-PAM2 inh	Efflux pump mplx	UBC9 SUMO inh	Yeast cmpd fluor	CaMdr1 efflux inh	CaCdr2 efflux inh	Cdr1 pump inh
O=[N+]([O-])c1ccc(NCc2ccccc2)nc1	-14	-7	15	3	38*	6	83	0	100	0
CCOC(=O)C1CCN(C(=O)CSc2nccc(C)n2)CC1	-2	-39	12	4	0	1	.	.	.	.
Cc1noc(C)c1CSCC(=O)Nc1ccccc1N1CCCC1	.	.	.	14	.	.	.	.	.	.
O=C(NCCN1CCOCC1)c1cc(Cl)ccc1[N+](=O)[O-]	9	-13	2	.	0	-4	.	.	.	.
CCc1c(C)sc(NC(=O)c2cc(C(C)C)on2)c1C#N	-6	6	-6	29	0	4	.	.	.	.
CCOC(=O)N1CCC(NC(=O)CN2C(=O)CCSc3ccccc32)CC1	3	23	-4	0	0	21	100	0	90	0
CCOC(=O)N1CCN(C(=O)COC(=O)c2oc3ccc(OC)cc3c2C)CC1	-10	-3	-1	5	0	19	.	.	.	.
Cc1cc(Cl)c(OCCCn2ccnc2)c(Br)c1	-1	-3	-1	6	16*	8	94	0	95	0
O=C(O)c1ccccc1N/C=C\[N+](=O)[O-]	4	-23	26	-4	0.7*	5	97	0	98	0
Cc1ccc(OCCCC(=O)NNC(=O)c2ccccn2)cc1	.	-3	.	1	0	.	.	.	.	.
Cc1ccc(C)c(Cn2nnc3c(=O)[nH]c(C4CCN(S(=O)(=O)c5ccc(S(=O)(=O)N(C)C)cc5)CC4)nc32)c1	0	3	-14	3	0	22	93	0	116	0
Cn1c(SCC(=O)Nc2ccc(F)cc2)nc2c(c1=O)SCC2	-8	40	1	6	0	14	.	.	.	.
Cn1cc(/C=C/c2cc[n+](C)cc2)c2cc(Cl)ccc21	?	.	?	-61	5.9*	15	735*	3	99	2
O=C(NC(=S)N1CCN(Cc2ccc3c(c2)OCO3)CC1)c1ccc(Cl)cc1	-2	3	12	-1	28*	21	103	0	110	0
Cc1cc(C(=O)N2CCC2(C)C(=O)O)c(C)o1 (stereo not given)	.	.	.	-5	.	.	.	.	.	.
O=Cc1ccc(OCCOc2ccc([N+](=O)[O-])cc2)cc1	0	-11	6	-11	0	21	.	.	.	.
CCc1nc2c(OCc3ccc(Cl)cc3Cl)cccn2c1N(C)C(=O)C1CC1	.	.	.	-4	.	.	.	.	.	.
CC1Cc2ccccc2N1CC(=O)Nc1ccc2c(c1)OCO2 (stereo not given)	-4	-7	-18	-11	12*	2	134	1	104	1
CC1(Cc2ccc(C(F)(F)F)o2)C(=O)Nc2cc(-c3ccc(F)cc3F)ccc21 (stereo not given)	.	.	.	3	.	.	.	.	.	.
O=C(O)c1ccc(N2C(=O)/C(=C/c3ccc(-c4ccc([N+](=O)[O-])cc4)o3)C=C2c2ccccc2)cc1	-3	58	33	-81	4.7*	40	734*	2	+	2
CCCC(C(=O)NNC(=O)c1cc(C)oc1C)c1ccccc1 (stereo not given)	.	5	.	14	0	.	.	.	.	.
Cc1ccc(NC(=O)CS(=O)CC(=O)NC23CC4CC(CC(C4)C2)C3)cc1 (stereo not given)	-6	-4	-6	-5	0	8	.	.	.	.
CCCCC1(C(=O)OCC)CC(CSC(=N)N)OC1=O (stereo not given)	4	-1	4	14	0.6*	4	92	0	104	0
Cc1ccc(NC(=S)NCc2cccn2C)cc1	4	5	-3	-32	1.2*	6	105	0	94	0
O=C(NN=Cc1ccc(F)c(F)c1)c1ccc(NS(=O)(=O)c2cccs2)cc1	.	-2	.	-11	0	.	.	.	.	.
SMILES	PABP FP inh	ALR H2O2 inh	eIF4H inh	MLLE-PAM2 inh	Efflux pump mplx	UBC9 SUMO inh	Yeast cmpd fluor	CaMdr1 efflux inh	CaCdr2 efflux inh	Cdr1 pump inh
O=C(NC(=S)Nc1ccc(CN2CCCCC2)cc1)c1cc2ccccc2o1	-3	-10	-6	23	0	15	.	.	.	.
Cc1ccc(NC(=O)c2nc(S(=O)(=O)Cc3ccccc3)ncc2Cl)cc1	4	1	-5	27	0	20	.	.	.	.
Cc1nc2sc3c(c2c2nnc(SCC(=O)NCc4ccco4)n12)CCCC3	-8	0	3	8	0.8*	17	95	0	107	0
CSc1ccc(CN(C)CC(=O)Nc2cccc(Br)c2)cc1	-15	-4	-1	-5	9.7*	-10	112	0	106	0
CC(C)CCOc1ccc(C(=O)NN2C(=O)NC3(CCCCC3)C2=O)cc1	.	-7	.	8	0	.	.	.	.	.
O=C(Oc1c(-c2ccccc2)c(=O)n2c3c(cccc13)CC2)c1ccccc1	-7	4	3	-4	0	4	161	0	91	3
Cc1ccccc1CN1CCC(n2nccc2NC(=O)CCCc2ccccc2)CC1	14	0	-2	5	1.5*	-4	88	0	93	-1
CCOC(=O)c1ccc(S(=O)(=O)N2CCN(CC(O)COc3ccc(C#N)cc3)CC2)cc1 (stereo not given)	12	19	14	-2	0	4	.	.	.	.
O=C(O)c1cccc(-n2cc(-c3cccc(C(F)(F)F)c3)cn2)c1	2	3	-6	2	0	21	.	.	.	.
Nc1ccc2nc(-c3cccc(-c4nc5ccc(N)cc5[nH]4)c3)[nH]c2c1	3	99*	6	9	2.1*	10	101	0	119	0
Cn1ccc(NC(=O)c2ccc(Cl)cc2)n1	.	.	.	0	151*	.	106	0	100	0

Screening results: PubChem BioAssay, several laboratories
